Assay [1] deals with Glutathione peroxidase 1 (Homo sapiens) (UniProt P07203). Nature of the assay: Primary qHTS Assay for Inhibitors of Recombinant Selenoprotein Glutathione Peroxidase 1 (GPX1) (AID 1845191). For activity, negative = inhibition: % is set by controls: 0 for no effect and ±100 for the full control effect. Note: nearly all actives have a fitted effect of over 65% in size. In short, it runs like this:
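GR-coupled assay: compounds preincubated 30 min at room temperature with GPX1, then reaction started with CHP; final 10 nM GPX1, 1 mM GSH, 0.5 mM CHP, 0.5 mM NADPH, 100 nM GR, 0.01% BSA, pH 7.5 Tris buffer. NADPH fluorescence (340/450 nm) read at 0 and 15 min.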

The target of assay [2] is Phospholipid hydroperoxide glutathione peroxidase GPX4 (Homo sapiens) (UniProt P36969). Nature of the assay: Primary qHTS Assay for Inhibitors of Recombinant Selenoprotein Glutathione Peroxidase 4 (GPX4) (AID 1845192). For activity change, negative = inhibition: series mostly up to about 50 µM; % is set by controls: 0 for no effect and ±100 for the full control effect. Note: nearly all actives have a fitted effect of over 65% in size. Note: potency is the fitted concentration of half-maximal effect. In short, it runs like this:
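GR-coupled assay: recombinant GPX4 preincubated 30 min with compound at room temperature; final 200 nM GPX4, 1 mM GSH, 0.5 mM cumene hydroperoxide, 0.5 mM NADPH, 100 nM GR, 0.01% BSA, pH 7.5 Tris. NADPH fluorescence (340/450 nm) read at 0 and 15 min.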
Background: In qHTS, concentration-response curves come from the screen itself.

Assay [3] has as its target Luciferin 4-monooxygenase (Photinus pyralis) (UniProt P08659). Put plainly: Primary firefly luciferase (FLuc) qHTS assay for identification of artifact compounds. (AID 1845220).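 For activity change, negative = inhibition: series mostly up to about 54 µM; plate controls were DMSO vehicle for no effect and no enzyme for full effect.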 Note: nearly all actives have a fitted effect of over 60% in size. Note: potency is the fitted concentration of half-maximal effect. The gist of the method:
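D-luciferin and ATP (10 uM each, final) in Tris acetate buffer pH 7.6 were incubated with compounds for 15 min at room temperature. The reaction was started with 10 nM Photinus pyralis luciferase and luminescence read after 5 min. Percent inhibition was fitted to a 4-parameter Hill equation.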

Assay [4] in a line: Primary fluorescence-based thiol-reactive (MSTI) qHTS assay for identification of artifact compounds. (AID 1845221).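 Note: series mostly up to about 54 µM; thiol-reactive compounds lower the probe fluorescence signal; nearly all actives have a fitted effect of over 65% in size.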 In short, it runs like this:
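A multi-concentration qHTS design tested compounds against 4 uM MSTI, pH 7.4 phosphate-buffered saline. Plates were protected from light for 1 h at room temperature before imaging fluorescence.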

In assay [5] the test system is Nanoluciferase (engineered Oplophorus gracilirostris luciferase). Nature of the assay: Primary Nanoluciferase (NLuc) qHTS assay for identification of artifact compounds. (AID 1845222).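 Note: series mostly up to about 54 µM; 0% = DMSO and -100% = no enzyme.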 In short, it runs like this: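 Diluted conditioned medium from NLuc-expressing S16 cells treated with compounds for 15 min at room temperature, then Nano-Glo substrate added; luminescence read after 5 min. Percent inhibition versus no-enzyme and DMSO controls fitted to 4-parameter Hill equation.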

“And” between values parts separate entries of the source, which are not always exact repeats. Equal values may be shown once. A number with no mark means an inactive call. Results filed as inconclusive are left out. The source made the active and inactive calls. Calls come from the whole dose curve; as a rule, active = well fitted curve in the direction sought with a large enough effect; inconclusive = small, poorly fitted or top-dose-only effect, or another doubt; inactive = no such curve, though single readings can be large; an effect the other way counts as inactive or inconclusive.

Sequence of Phospholipid hydroperoxide glutathione peroxidase GPX4 (Homo sapiens) (P36969 whole entry, looked up): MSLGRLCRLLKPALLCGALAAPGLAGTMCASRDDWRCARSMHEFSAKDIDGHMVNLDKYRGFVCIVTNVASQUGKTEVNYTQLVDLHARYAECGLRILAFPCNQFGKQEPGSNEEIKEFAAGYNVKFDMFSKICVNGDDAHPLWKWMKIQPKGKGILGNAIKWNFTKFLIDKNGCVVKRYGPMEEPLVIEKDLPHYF
Sequence of Glutathione peroxidase 1 (Homo sapiens) (P07203 whole entry, looked up): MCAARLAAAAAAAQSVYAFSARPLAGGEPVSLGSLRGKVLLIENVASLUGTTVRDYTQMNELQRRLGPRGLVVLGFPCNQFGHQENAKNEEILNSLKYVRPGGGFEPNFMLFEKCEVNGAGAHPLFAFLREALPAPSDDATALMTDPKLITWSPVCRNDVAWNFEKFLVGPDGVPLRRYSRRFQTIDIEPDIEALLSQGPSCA

For `CC(C)=CCC/C(C)=C/COCC1OC(n2ccc(=O)[nH]c2=O)C(O)C1O` (stereo not given), the Potency result in assay [1], in assay [2], in assay [3], in assay [4] and in assay [5] was “inactive” throughout.
On to `COc1ccc(-c2cnc3c(-c4cccc5ncccc45)cnn3c2)cc1`, for which the Potency entry in assay [1], in assay [2], in assay [3], in assay [4] and in assay [5] was “inactive” in each case.
Consider `COc1ccc(OC)c(-c2ccc(NC(=O)c3ccncc3F)cc2)c1`, for which the Potency entry in assay [1], in assay [2], in assay [3], in assay [4] and in assay [5] was “inactive” each time.
`O=C(NC[C@H]1CN(c2ccc(N3CCOCC3=O)cc2)C(=O)O1)c1ccc(Cl)s1`: the Potency entry in assay [1], in assay [2], in assay [3], in assay [4] and in assay [5] was “inactive” in each case.
With `CC(C)(C[C@@](O)(Cc1cc2ccncc2[nH]1)C(F)(F)F)c1cc(F)ccc1O`, the Potency result in assay [1], in assay [2], in assay [3], in assay [4] and in assay [5] was “inactive” throughout.
Regarding `O=C(c1cc(Cc2n[nH]c(=O)c3ccccc23)ccc1F)N1CCCNCC1`, the Potency result in assay [1], in assay [2], in assay [3], in assay [4] and in assay [5] was “inactive” in each case.
`CCCC1(CCC)CCC2(CCN(CCCN(CC)CC)C2)CC1`: the Potency entry in assay [1], in assay [2], in assay [3], in assay [4] and in assay [5] was “inactive” throughout.
On to `COc1cc(/C=C/C(=O)NCCn2c(C(F)(F)F)cc3ccccc32)cc(OC)c1OC`, for which the Potency result in assay [1], in assay [2], in assay [3], in assay [4] and in assay [5] was “inactive” throughout.
Take `Fc1ccc2c(CCNCc3cccc(OCC(F)(F)C(F)F)c3)c[nH]c2c1`: the Potency entry in assay [1], in assay [2], in assay [3], in assay [4] and in assay [5] was “inactive” throughout.
For `Cc1c[nH]c2ncnc(N3CCC(CN)(C(=O)Nc4cccc(OC(=O)N(C)C)c4)CC3)c12`, the Potency entry in assay [1], in assay [2], in assay [3], in assay [4] and in assay [5] was “inactive” each time.
Consider `CC(=O)OC1C(OC(=O)c2ccccc2)C2C(=C(C)CCC2(C)C)C23CCC(C)(C2)C(=O)CC13` (stereo not given), for which the Potency entry in assay [1], in assay [2], in assay [3], in assay [4] and in assay [5] was “inactive” each time.
For the molecule `NC(=O)CCCSc1nc(N)nc(-c2c(Cl)cc3c4c(cccc24)COC3)n1`, the Potency entry in assay [1], in assay [2], in assay [3], in assay [4] and in assay [5] was “inactive” each time.
`O=C(Nc1cnc(Cl)nc1)c1ccc(F)c(F)c1`: the Potency result in assay [1], in assay [2], in assay [3], in assay [4] and in assay [5] was “inactive” in each case.
As for `CO[C@@H]1CC(OC2CCC3(C)C(CCC45CCC(C6=CC(=O)OC6)C(C)(CCC43)C5=O)C2)O[C@H](C)[C@@H]1O[C@@H]1O[C@H](CO[C@@H]2O[C@H](CO)[C@@H](O)[C@H](O)[C@H]2O)[C@@H](O)[C@H](O)[C@H]1O` (stereo not given in full), the Potency result in assay [1] and in assay [2] was “inactive” throughout. In addition, the activity change, negative = inhibition in assay [3] is -4.2% [at 11.6 µM]. The activity change, negative = thiol reactive in assay [4] is -1.23% [at 11.5 µM]. In addition, the activity, negative = inhibition in assay [5] is -1.95% [at 11.6 µM].
`C=C1C(=O)O[C@@H]2/C=C(/C)[C@@H](OC(C)=O)C/C=C(\C)C[C@@H](OC(=O)/C(=C/CO)CO)[C@@H]12`: the Potency result in assay [1], in assay [2], in assay [3], in assay [4] and in assay [5] was “inactive” each time.
For the molecule `CC(C)C[C@H](C(=O)O)c1cc(-c2ccc(C(F)(F)F)cc2)cc(-c2ccc(C(F)(F)F)cc2)c1`, the Potency entry in assay [1], in assay [2], in assay [3], in assay [4] and in assay [5] was “inactive” in each case.
On to `CCNC(=O)Nc1ccc(-c2nc3c(c(N4CCOCC4C)n2)CCN(C2COC2)C3)cc1` (stereo not given), for which the Potency result in assay [1], in assay [2], in assay [3], in assay [4] and in assay [5] was “inactive” in each case.
For the molecule `Cc1nc(C#Cc2ccnc(Cl)c2)c(C)n1-c1ccc(OC(F)(F)F)cc1`, the Potency entry in assay [1], in assay [2], in assay [3], in assay [4] and in assay [5] was “inactive” in each case.
As to `CCOc1ccc(S(=O)(=O)N2CCCCCC2)c2ccccc12`, the Potency result in assay [1], in assay [2], in assay [3], in assay [4] and in assay [5] was “inactive” in each case.
For the molecule `CCC(C)CC(=O)OC1C(=O)C(CO)=CC(O)C1C(C)C` (stereo not given), the Potency result in assay [1], in assay [2], in assay [3], in assay [4] and in assay [5] was “inactive” in each case.
Consider `O=C(NCCCN1CCOCC1)c1cnn2c(-c3ccccc3)cc(-c3ccccc3)nc12`, for which the Potency result in assay [1], in assay [2], in assay [3], in assay [4] and in assay [5] was “inactive” throughout.
Take `Cc1nc(NC(=O)N2CCC[C@H]2C(N)=O)sc1-c1ccnc(C(C)(C)C(F)(F)F)c1`: the Potency entry in assay [1], in assay [2], in assay [3], in assay [4] and in assay [5] was “inactive” throughout.
With `CC(C)(O)C1Cc2c(ccc(C(=O)CCc3ccccc3)c2O)O1` (stereo not given), the Potency entry in assay [1], in assay [2], in assay [4] and in assay [5] was “inactive” throughout. In addition, the Potency in assay [3] is 294 nM (active).
For `CCc1cccc(CC)c1-n1c(C=C(C)C)c(C(=O)N2CCNCC2)cc(-c2nc(-c3ccc(C(F)(F)F)cc3)cs2)c1=O`, the Potency entry in assay [1], in assay [2], in assay [3], in assay [4] and in assay [5] was “inactive” each time.
In the case of `O=S(=O)(c1ccccc1)N(CC(F)(F)F)c1ccc(C(O)(C(F)(F)F)C(F)(F)F)cc1`, the Potency result in assay [1], in assay [2], in assay [3], in assay [4] and in assay [5] was “inactive” throughout.
In the case of `Cc1nc(-c2cn3c(n2)-c2ccc(-c4cnn(C(C)(C)C(N)=O)c4)cc2OCC3)n(C(C)C)n1`, the Potency result in assay [1], in assay [3], in assay [4] and in assay [5] was “inactive” in each case. Besides, the Potency in assay [2] was 14.3 µM (active) and 20.2 µM (active).
Regarding `CCN1C(C)(C)CC(Oc2ccc(C(=O)Nc3ccc(NC(=O)Nc4cc(C(C)(C)C)on4)cc3)nc2)CC1(C)C`, the Potency entry in assay [1], in assay [2], in assay [3], in assay [4] and in assay [5] was “inactive” each time.

The record behind these values is PubChem BioAssay (NCATS).
